A number with no mark means an inactive call. Inconclusive results are not listed. Calls of active or inactive are those of the source. Calls follow the shape of the dose curve; as a rule, active = well fitted curve in the direction sought with a large enough effect in the repeat runs; inconclusive = weak or mixed curves; inactive = no such curve, though single readings can be large; an effect the other way counts as inactive or inconclusive.

The source of these data is PubChem BioAssay (Tox21).

A short description of assay [1]: A CellTox Green Cytotoxicity Assay to monitor cytotoxicity in HepG2 cells - 0 hour (AID 1224882). Also: nearly all actives have a fitted effect of over 35% in size. Conditions: CellTox Green fluorescence; series mostly up to 76.8 µM. The method in brief: (§1)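 HepG2, 600 cells/well premixed w/ CellTox Green; 5 h settle, 37 C/5% CO2; pintool cpd add (DMSO); 37 C, 40 h; fluorescence read at 0, 8, 16, 24, 32, 40 h.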
Assay [2] in a line: A CellTox Green Cytotoxicity Assay to monitor cytotoxicity in HepG2 cells - 32 hour (AID 1224883). Also: nearly all actives have a fitted effect of over 50% in size. Also: potency is read from the fitted curve at half-maximal effect. As to conditions: CellTox Green fluorescence; series mostly up to 76.8 µM. The essentials:
as §1

The nature of assay [3]: qHTS RealTime-Glo MT Cell Viability Assay in HepG2 cells - 16 hour (AID 1224885). Also: nearly all actives have a fitted effect of over 50% in size. As to conditions: RealTime-Glo luminescence; series mostly up to 76.8 µM. The essentials: (§2)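 Cells + NanoLuc/prosubstrate dispensed (600 cells/well) → 5 h at 37 C/5% CO2 → compounds in DMSO transferred → 40 h incubation at 37 C, luminescence read at 0, 8, 16, 24, 32, 40 h.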
In general terms: qHTS replaces the single test concentration by a dilution series.

Assay [4] can be described thus: qHTS RealTime-Glo MT Cell Viability Assay in HEK293 cells - 24 hour (AID 1224886). Also: top concentration of the series differs between compounds; nearly all actives have a fitted effect of over 50% in size. Conditions: RealTime-Glo luminescence; series mostly up to 76.8 µM. The essentials:
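Tox21 10K qHTS, HEK293, 600 cells/well, RealTime-Glo reagent co-dispensed with cells; 5 h preincubation, compound by pintool, 37 C, luminescence at 0–40 h.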

The nature of assay [5]: qHTS RealTime-Glo MT Cell Viability Assay in HEK293 cells - 8 hour (AID 1224887). Also: top concentration of the series differs between compounds; nearly all actives have a fitted effect of over 50% in size. As to conditions: RealTime-Glo luminescence; series mostly up to 76.8 µM. The essentials: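 Luminescence readout at each listed time point; HEK293, 600 cells/well, RealTime-Glo MT reagent added with cells; compounds pinned (23 nL in DMSO) after 5 h at 37 C; continuous culture at 37 C.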
A short description of assay [6]: A CellTox Green Cytotoxicity Assay to monitor cytotoxicity in HEK293 cells - 16 hour (AID 1224888). Also: nearly all actives have a fitted effect of over 35% in size. Also: potency is read from the fitted curve at half-maximal effect. Conditions: CellTox Green fluorescence; series mostly up to 76.8 µM. The essentials: (§3)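 Read-out: fluorescence of a cell-impermeant cyanine dye staining DNA of dead cells, proportional to cytotoxicity. HEK293, 600 cells/well with reagent, compound (23 nL DMSO) added after 5 h; reads at 0, 8, 16, 24, 32, 40 h.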

Assay [7] in a line: qHTS RealTime-Glo MT Cell Viability Assay in HepG2 cells - 0 hour (AID 1224889). Also: nearly all actives have a fitted effect of over 50% in size. Conditions: RealTime-Glo luminescence; series mostly up to 76.8 µM. The essentials: as §2
The nature of assay [8]: A CellTox Green Cytotoxicity Assay to monitor cytotoxicity in HepG2 cells - 8 hour (AID 1224890). Also: nearly all actives have a fitted effect of over 45% in size. Also: potency is read from the fitted curve at half-maximal effect. Conditions: CellTox Green fluorescence; series mostly up to 76.8 µM. The essentials:
as §1

The nature of assay [9]: qHTS assay to identify small molecule antagonists of the estrogen receptor alpha (ER-alpha) signaling pathway using the BG1 cell line in the presence of 0.1 nM 17-beta-estradiol - cell viability counter screen (AID 1259241). Also: nearly all actives have a fitted effect of over 40% in size. Conditions: VM7Luc4E2 (BG1) viability, CellTiter-Fluor protease, 22 h, 0.1 nM estradiol agonist added; series mostly up to 92.4 µM. The essentials: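 VM7Luc4E2, 4,000 cells/well, phenol red-free medium + 10% charcoal-stripped FBS; 24 hr plating; cpd + 0.1 nM E2 final, 22 hr 37C/5% CO2; CellTiter-Fluor 30 min, fluorescence.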

Assay [10] is described as follows: A CellTox Green Cytotoxicity Assay to monitor cytotoxicity in HEK293 cells - 8 hour (AID 1224884). Also: nearly all actives have a fitted effect of over 35% in size. Conditions: CellTox Green fluorescence; series mostly up to 76.8 µM. The method in brief:
as §3
% is scaled to controls: 0 for no effect and ±100 for the full control effect.

For `NNS(=O)(=O)c1ccc(Oc2ccc(S(=O)(=O)NN)cc2)cc1`, the Potency entry in assay [1], in assay [2], in [4], in [5], in assay [6] and in [7] was “inactive” throughout. For the same molecule, the Potency entry in assay [8] was “inactive”. For the same molecule, in assay [3], the result was inactive.
`CCCCCCCOC(=O)CCC`: the Potency result in assay [1], in assay [2], in [4], in assay [5], in [6] and in assay [7] was “inactive” in each case. Further, the Potency result in [8] is “inactive”. Further, the outcome in assay [3] was inactive.
Turning to `CCCC(CCC)(C(=O)OCC)C(=O)OCC`, the Potency entry in [1], in [2], in [4], in assay [5], in [7] and in assay [8] was “inactive” throughout. Besides, in assay [9], the Potency result was “inactive”. The call in assay [3] was inactive.
For the molecule `O=c1[nH]cnc2c1ncn2[C@@H]1O[C@H](CO)[C@@H](O)[C@H]1O`, the Potency result in [1], in [2], in [4], in assay [5], in assay [6] and in [7] was “inactive” each time. Besides, the Potency entry in assay [8] and in assay [9] was “inactive” in each case. In assay [3], the molecule was classed as inactive.
Take `CCCCCCC`: the Potency result in assay [1], in [2], in assay [4], in assay [5], in assay [6] and in assay [7] was “inactive” each time. In addition, the Potency entry in assay [8] and in [9] was “inactive” each time. The outcome in assay [3] was inactive.
On to `OCc1c2ccccc2cc2ccccc12`, for which the Potency result in assay [1], in assay [2], in assay [10], in assay [7], in assay [8] and in [9] was “inactive” throughout. The call in assay [3] was inactive.
For the molecule `C1CCOC1`, the Potency entry in assay [1], in assay [2], in [4], in [5], in assay [6] and in [7] was “inactive” throughout. Moreover, the Potency entry in assay [8] and in assay [9] was “inactive” throughout. In assay [3], the result was inactive.
Regarding `CN1CCN(c2c(F)cc3c(=O)c(C(=O)O)cn(CCF)c3c2F)CC1`, the Potency result in [1], in assay [2], in assay [4], in [5], in assay [7] and in assay [8] was “inactive” in each case. For the same molecule, the Potency entry in assay [9] is “inactive”. Also, the molecule was called inactive in [3]. In assay [6], the Potency was 5.35 µM (active).
On to `CC(Oc1c(Cl)cccc1Cl)C1=NCCN1` (stereo unspecified), for which the Potency result in [1], in assay [2], in assay [4], in [5], in [6] and in [7] was “inactive” throughout. In addition, the Potency result in [9] is “inactive”. In assay [3], the molecule was called inactive.
Take `O=CCCc1ccccc1`: the Potency entry in assay [1], in [2], in [4], in [5], in assay [6] and in [7] was “inactive” throughout. The Potency result in [8] and in assay [9] was “inactive” in each case. Also, the molecule was called inactive in assay [3].
For `NC/C=C/C(=O)O`, the Potency entry in assay [1], in assay [2], in [4], in assay [5], in assay [6] and in assay [7] was “inactive” throughout. The Potency entry in assay [8] and in assay [9] was “inactive” each time. Also, the molecule was classed as inactive in [3].
Turning to `O=C1C=CC(=O)O1`, the Potency result in [1], in assay [2], in assay [4], in [5], in assay [6] and in assay [7] was “inactive” throughout. Besides, in assay [9], the Potency result is “inactive”. Further, the outcome in assay [3] was inactive.
For the molecule `CCOC(=O)C1CC(=O)C(=C(O)C2CC2)C(=O)C1` (stereo unspecified), the Potency entry in assay [1], in assay [2], in [4], in assay [5], in assay [6] and in [7] was “inactive” in each case. Also, in assay [8], the Potency result is “inactive”. Further, in assay [3], the call was inactive.
`CC1(C)S[C@@H]2[C@H](NC(=O)C(C(=O)O)c3ccccc3)C(=O)N2[C@H]1C(=O)O` (stereo partly specified): the Potency result in [1], in assay [2], in assay [4], in [5], in assay [6] and in assay [7] was “inactive” each time. Besides, the Potency entry in assay [8] and in assay [9] was “inactive” in each case. Moreover, the molecule was classed as inactive in assay [3].
Consider `CC/C=C\CCOC(=O)C(C)C`, for which the Potency entry in assay [1], in [2], in [4], in assay [5], in [6] and in assay [7] was “inactive” each time. In assay [9], the Potency entry was “inactive”. Besides, in [3], the call was inactive.
Regarding `O=C(O)[C@@H]1CSCN1`, the Potency result in assay [1], in [2], in [4], in assay [5], in assay [6] and in [7] was “inactive” each time. The Potency result in [8] and in assay [9] was “inactive” throughout. Also, the call in assay [3] was inactive.
Consider `NCCC(O)(P(=O)(O)O)P(=O)(O)O`, for which the Potency result in assay [1], in [2], in assay [4], in [5], in assay [6] and in assay [7] was “inactive” in each case. Moreover, in [8], the Potency entry is “inactive”. For the same molecule, the outcome in assay [3] was inactive.
For `CCCCCCCCOC(=O)CCCCCCCCC(=O)OCCCCCCCC`, the Potency result in assay [1], in assay [2], in assay [4], in assay [5], in [6] and in assay [7] was “inactive” each time. Moreover, in [3], the molecule was called inactive.
Turning to `CCCCCCCCCCCCOCCOS(=O)(=O)O`, the Potency result in assay [1], in [4], in [5], in [7] and in assay [9] was “inactive” throughout. Besides, the Potency in assay [2] was 54.9 µM (active); in assay [6], 21.9 µM (active); in assay [8] it was 54.9 µM (active). For the same molecule, the call in [3] was inactive.
As to `CC(C)C1=CC2=CC[C@@H]3[C@](C)(CCC[C@@]3(C)C(=O)O)[C@H]2CC1`, the Potency entry in assay [1], in [2], in [4], in assay [5], in [6] and in [7] was “inactive” throughout. Further, in assay [8], the Potency entry was “inactive”. Moreover, the outcome in assay [3] was inactive.
Turning to `OCC(CBr)(CBr)CBr`, the Potency entry in [1], in assay [2], in [4], in assay [5], in assay [6] and in assay [7] was “inactive” throughout. For the same molecule, the Potency entry in assay [8] is “inactive”. In assay [3], the molecule was classed as inactive.
On to `C=Cc1ccccc1`, for which the Potency result in assay [1], in [2], in assay [4], in [5], in [6] and in [7] was “inactive” in each case. For the same molecule, the Potency result in assay [8] and in assay [9] was “inactive” in each case. Besides, in assay [3], the molecule was classed as inactive.
For the molecule `CCC/C=C/CO`, the Potency result in assay [1], in assay [2], in assay [4], in assay [5], in assay [6] and in assay [7] was “inactive” throughout. Also, the Potency result in [8] and in assay [9] was “inactive” throughout. Also, the molecule was classed as inactive in assay [3].
Turning to `CS(=O)(=O)c1ccc([C@@H](O)[C@@H](CF)NC(=O)C(Cl)Cl)cc1`, the Potency result in [1], in assay [2], in assay [4], in [5], in [6] and in [7] was “inactive” throughout. Further, the Potency entry in assay [8] and in [9] was “inactive” each time. Also, the outcome in assay [3] was inactive.
Regarding `NC(Cc1ccc(F)cc1)C(=O)O` (stereo unspecified), in [1], the cytotoxicity is -0.531% [at 6.97 µM]. Further, the cytotoxicity increase in [2] was 8.52% [at 6.97 µM]; in [8] it was 1.46% [at 6.97 µM]. Moreover, in assay [3], the activity change, negative = cytotoxic is 2.23% [at 6.97 µM]. In addition, the activity change, negative = cytotoxicity is -0.156% [at 6.97 µM] in [4], 1.39% [at 6.97 µM] in assay [5], 18.9% [at 6.97 µM] in [7] and 0.956% [at 8.39 µM] in [9]. In assay [6], the activity change is 17.7% [at 6.97 µM, hits give high values].
